8 molecules from PubChem BioAssay (NCI) can be followed below.

The structures appear in SMILES notation. This is part of a sample that, as a whole, favours compounds with a hit. Of some 83,000 tested, about 20% had one in any assay.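 Compound tested at a single concentration for 48 hours in 96-well plates; a percent growth value below 10 was scored as active.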 Unmarked numbers belong to inactive results. Calls of active or inactive are those of the source.

Test systems include SR leukemia; RPMI-8226 leukemia; OVCAR-8 ovarian; OVCAR-5 ovarian; OVCAR-4 ovarian; SK-OV-3 ovarian; IGROV1 ovarian; OVCAR-3 ovarian; HS 578T breast; NCI/ADR-RES ovarian; T-47D breast; BT-549 breast; MDA-MB-435 melanoma; SW-620 colon; MCF7 breast; HCT-116 colon; HCC-2998 colon; KM12 colon; MDA-MB-468 breast.
Test in all cases: NCI-60 one-dose screen, 48 h (100 = growth as untreated, 0 = no growth, -100 = all killed)
Conditions in all cases: 10 µM unless noted

As to `N/C(=N\c1nc2ccc([N+](=O)[O-])cc2s1)NC(=O)Nc1ccccc1Cl`, the growth in the assay on SR leukemia is 23.6%; with RPMI-8226 leukemia it was 60.7%; in the assay with OVCAR-8 ovarian it was 6.87% (active); with OVCAR-5 ovarian, 38.2%; with OVCAR-4 ovarian, -26.5% (active); in the assay on SK-OV-3 ovarian it was 24.2%. For the same molecule, the growth is 55.8% in the assay with IGROV1 ovarian; -52.8% (active) with OVCAR-3 ovarian; 59.7% in the assay on HS 578T breast; 37.6% with NCI/ADR-RES ovarian; 26.2% with T-47D breast; 25.9% with BT-549 breast. In addition, the growth in the assay on MDA-MB-435 melanoma was 5.83% (active); in the assay with SW-620 colon it was 21.4%; in the assay with MCF7 breast, 36.5%; in the assay on HCT-116 colon it was -2.76% (active); in the assay with HCC-2998 colon, 86.6%; with KM12 colon it was 38.6%. Besides, the growth with MDA-MB-468 breast is 0% (active).
Regarding `COC(=O)c1ccc(-c2c(-c3ccccc3)c(F)c3oc(C(=O)OC)c(N)c3c2-c2ccccc2)cc1`, the growth in the assay on SR leukemia is 76.9%; with RPMI-8226 leukemia, 101%; in the assay on OVCAR-8 ovarian, 105%; in the assay with OVCAR-5 ovarian it was 96.6%; in the assay with OVCAR-4 ovarian it was 97.6%; with SK-OV-3 ovarian it was 98.7%. In addition, the growth in the assay on IGROV1 ovarian is 102%; with OVCAR-3 ovarian, 103%; in the assay with HS 578T breast, 91.1%; in the assay on NCI/ADR-RES ovarian, 94.3%; in the assay on T-47D breast it was 64.5%; with BT-549 breast it was 95.7%. In addition, the growth was 101% with MDA-MB-435 melanoma; 87.1% in the assay with SW-620 colon; 75.6% in the assay on MCF7 breast; 84.3% in the assay on HCT-116 colon; 98.4% with HCC-2998 colon; 95.6% in the assay with KM12 colon. Further, the growth in the assay on MDA-MB-468 breast was 84%.
As for `Cc1ccc(Cl)cc1NC(=O)N/C(N)=N/c1nc2ccccc2s1`, the growth is 5.59% (active) in the assay with SR leukemia; -7.24% (active) in the assay on RPMI-8226 leukemia; -51.4% (active) with OVCAR-8 ovarian; -28.7% (active) in the assay with OVCAR-5 ovarian; -34.8% (active) with OVCAR-4 ovarian; -25.6% (active) in the assay on SK-OV-3 ovarian. For the same molecule, the growth in the assay with IGROV1 ovarian was -4.38% (active); in the assay with OVCAR-3 ovarian, -67.7% (active); in the assay with HS 578T breast, 19%; in the assay on NCI/ADR-RES ovarian, -34.8% (active); in the assay on T-47D breast, 32.4%; in the assay with BT-549 breast it was -7.19% (active). The growth in the assay with MDA-MB-435 melanoma is -63.9% (active); with SW-620 colon, 1.84% (active); with MCF7 breast, 4.25% (active); in the assay with HCT-116 colon it was -51.9% (active); in the assay on HCC-2998 colon, -14.8% (active); with KM12 colon, -28.7% (active). Moreover, the growth in the assay with MDA-MB-468 breast was -30.1% (active).
For `COc1ccc(NC(=O)Cn2c(/C=C/c3cccc(Br)c3)nc3ccccc3c2=O)cc1`, the growth is 78.3% with SR leukemia; 42.5% with RPMI-8226 leukemia; 14.4% with OVCAR-8 ovarian; 47.6% with OVCAR-5 ovarian; -45.7% (active) with OVCAR-4 ovarian; 36.4% with SK-OV-3 ovarian. Besides, the growth in the assay on IGROV1 ovarian is 49.8%; in the assay on OVCAR-3 ovarian, 36.3%; in the assay on HS 578T breast it was -0.494% (active); with NCI/ADR-RES ovarian, 31.2%; with T-47D breast, -16.6% (active); with BT-549 breast, 56.1%. Besides, the growth was 67% in the assay on MDA-MB-435 melanoma; 32.2% in the assay on SW-620 colon; 34.2% in the assay on MCF7 breast; 26.2% with HCT-116 colon; 84.5% in the assay on HCC-2998 colon; 87.7% in the assay on KM12 colon. For the same molecule, the growth in the assay with MDA-MB-468 breast was 77.6%.
`O=C(NC(=S)N1CCN(c2ncnc3c2cnn3-c2ccccc2)CC1)c1ccc(Br)cc1`: the growth in the assay on SR leukemia is 14.1%; in the assay with RPMI-8226 leukemia, 83.4%; in the assay on OVCAR-8 ovarian, 47.4%; in the assay with OVCAR-5 ovarian it was 81.8%; in the assay on OVCAR-4 ovarian it was 41.9%; in the assay with SK-OV-3 ovarian, 57%. Further, the growth in the assay on IGROV1 ovarian is 72.1%; in the assay with OVCAR-3 ovarian, 89.6%; with HS 578T breast, 53.8%; with NCI/ADR-RES ovarian, 53.9%; in the assay with T-47D breast it was 73.1%; with BT-549 breast it was 65.1%. In addition, the growth with MDA-MB-435 melanoma is 80.3%; in the assay on SW-620 colon, 81.7%; in the assay on MCF7 breast it was 49.8%; in the assay on HCT-116 colon, 60.3%; with HCC-2998 colon, 90.5%; with KM12 colon, 92.5%. The growth in the assay with MDA-MB-468 breast is 78%.
`O=C(CSc1nnc(-c2ccc(-c3nc4ccc(Cl)cc4[nH]3)cc2)o1)Nc1ccc(Br)cc1`: the growth with SR leukemia is 17.1%; in the assay with RPMI-8226 leukemia it was 8.9% (active); in the assay on OVCAR-8 ovarian it was -31.8% (active); in the assay with OVCAR-5 ovarian, 47.5%; with OVCAR-4 ovarian, 16%; in the assay on SK-OV-3 ovarian, 73%. In addition, the growth is 53.4% with IGROV1 ovarian; 9.66% (active) in the assay with OVCAR-3 ovarian; -0.329% (active) in the assay on HS 578T breast; 15% with NCI/ADR-RES ovarian; 41.4% in the assay on T-47D breast; -1.46% (active) in the assay with BT-549 breast. The growth in the assay with MDA-MB-435 melanoma is 28.6%; in the assay with SW-620 colon, 17.9%; in the assay on MCF7 breast, 20.4%; in the assay with HCT-116 colon, 8.26% (active); with HCC-2998 colon, 76.9%; in the assay on KM12 colon, 18.9%. For the same molecule, the growth in the assay with MDA-MB-468 breast is 50.8%.
On to `O=C(c1cc2cc(OCCCN3CCC3)ccc2[nH]1)N1C[C@@H](CCl)c2c1cc(OCc1ccccc1)c1ccccc21`, for which the growth with SR leukemia was -9.25% (active); with RPMI-8226 leukemia, -37.1% (active); in the assay on OVCAR-8 ovarian, -37.6% (active); in the assay with OVCAR-5 ovarian, -76.9% (active); in the assay with OVCAR-4 ovarian, -57.7% (active); in the assay with SK-OV-3 ovarian, -9.06% (active). The growth is -53.8% (active) in the assay on IGROV1 ovarian; -29.5% (active) in the assay with OVCAR-3 ovarian; -8.06% (active) in the assay on HS 578T breast; -34.9% (active) in the assay with NCI/ADR-RES ovarian; -11.6% (active) with T-47D breast; -48% (active) with BT-549 breast. For the same molecule, the growth with MDA-MB-435 melanoma is -78.8% (active); with SW-620 colon, 0.696% (active); in the assay on MCF7 breast, -9.07% (active); with HCT-116 colon, -80.6% (active); in the assay with HCC-2998 colon, -77.1% (active); in the assay with KM12 colon, -5.46% (active). Besides, in the assay on MDA-MB-468 breast, the growth was -76.3% (active).
`Cc1nn(-c2ccccc2)c2ncn(CC(=O)N/N=C/c3ccccc3O)c(=O)c12`: the growth was 13.3% in the assay on SR leukemia; 45.4% in the assay on RPMI-8226 leukemia; 19.7% with OVCAR-8 ovarian; 63.2% in the assay on OVCAR-5 ovarian; 39.4% in the assay with OVCAR-4 ovarian; 37.7% with SK-OV-3 ovarian. The growth with IGROV1 ovarian was 40.6%; with OVCAR-3 ovarian, 18%; in the assay on HS 578T breast it was 54.9%; with NCI/ADR-RES ovarian, 23.3%; in the assay with T-47D breast, 22.9%; in the assay with BT-549 breast, 56.5%. Further, the growth in the assay with MDA-MB-435 melanoma was 64.1%; with SW-620 colon, 43.5%; in the assay on MCF7 breast, 16.3%; with HCT-116 colon, 18.5%; in the assay with HCC-2998 colon, 36.2%; with KM12 colon, 25.8%. Moreover, the growth with MDA-MB-468 breast is 10.9%.
